# From PubChem BioAssay
# Rows were chosen to be rich in hits. Some 2.8% of all compounds tested hit in one or more screens of this group.
# HIF-2a block – HIF-2a inhibition; 786-0 RCC cells HIF-2a reporter, luciferase luminescence, overnight; inhibition, % at 18.8 µM; actives 0.72% (n = 360,000);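 active means inhibition of the luminescence signal of 40% or more relative to plate controls, in a single-dose primary screen at 18.75 µM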
# TRPM1 prom inh – inhibitors of MITF-driven TRPM1 promoter in melanoma cells | inhibition, % at 12.5 µM | AID 488899 | actives 0.83% (n = 330,000) | SK-MEL-5 TRPM1 promoter luciferase, 24 h;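 active means mean inhibition across replicates of 60% or more, whatever share of single replicates reaches that level; inconclusive means some that reach 60%, reason not given; inactive means mean inhibition across replicates below 60%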
# KKLEB tox – reduces viability of KKLEB cystic fibrosis airway cells. activity change (cytotoxicity), % at 5 µM. actives 0.36% (n = 360,000). KKLEB CF airway cells viability, ATPlite luminescence, overnight; stronger effect = lower value; cells stimulated with P. aeruginosa culture filtrate;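 active means corrected activity change at or below -50% at 5 µM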
# Peg3 promoter – reduces Peg3 promoter-driven luciferase expression in HeLa; inhibition, % at 20 µM; HeLa PEG-Prom luciferase reporter, luminescence, overnight; actives 1.7% (n = 360,000); AID 588405;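 active means inhibition of at least 50% at 20 µM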
# B2AR ag – agonists of human beta-2 adrenergic receptor inducing internalization. P07550. Am2.2-beta2AR cells, FAP receptor internalization, flow cytometry. response, % (test concentration not listed). actives 0.43% (n = 340,000). AID 504454;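 active means response above a set limit, near 3 SD of response in nonfluorescent compounds, cut at about 42% in these data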
# Target sequence (P07550 whole entry, looked up): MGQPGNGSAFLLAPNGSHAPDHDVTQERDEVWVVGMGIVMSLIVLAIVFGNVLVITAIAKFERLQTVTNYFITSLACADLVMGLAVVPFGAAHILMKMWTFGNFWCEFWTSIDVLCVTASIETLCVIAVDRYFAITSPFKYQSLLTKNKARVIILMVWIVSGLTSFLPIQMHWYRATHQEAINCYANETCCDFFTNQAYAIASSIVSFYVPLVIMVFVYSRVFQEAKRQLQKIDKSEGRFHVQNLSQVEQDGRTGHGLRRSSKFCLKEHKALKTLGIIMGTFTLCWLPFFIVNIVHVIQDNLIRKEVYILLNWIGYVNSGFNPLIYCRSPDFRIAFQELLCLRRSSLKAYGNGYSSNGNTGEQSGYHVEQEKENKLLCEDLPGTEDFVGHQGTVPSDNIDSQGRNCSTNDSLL
# CF NFkB block – cystic fibrosis NF-kB activation inhibition; actives 0.86% (n = 360,000); KKLEB NF-kB-GFP reporter, PAF-induced, GFP fluorescence overnight; inhibition, % at 5 µM;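 active means at least 50% inhibition at 5 µM, scaled per plate between neutral and stimulator controls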;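 further: PAF is a Pseudomonas aeruginosa culture filtrate used as stimulus; plate controls were PAF-stimulated DMSO wells for no effect and unstimulated DMSO wells for full effect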
# Starred values were filed as active, the others as inactive; u = inconclusive; x = not tested or not shown.
SMILES,HIF-2a block,TRPM1 prom inh,KKLEB tox,Peg3 promoter,B2AR ag,CF NFkB block
COc1ccc(C(O)c2ncc(-c3ccccc3Cl)[nH]2)cc1 (stereo unspecified),-54,x,7,-23,x,-29
CC(=O)N(C1=C(N)C(=O)c2ccccc2C1=O)C(C)C,6,8,-2,-6,4,5
CC(NC(=O)/C(C#N)=C/c1ccc([N+](=O)[O-])o1)c1ccccc1 (stereo unspecified),78*,58,18,103*,18,-52
COc1ccccc1S(=O)(=O)N(C)C[C@H]1OCc2cn(nn2)CCCC(=O)N([C@H](C)CO)C[C@@H]1C,-1,x,3,-2,x,21
COc1ccc(-c2nn(-c3ccccc3)cc2CNC[C@H]2O[C@@H](n3cnc4c(=O)[nH]c(N)nc43)[C@H](O)[C@@H]2O)cc1,3,x,-4,3,x,-30
CC(=O)NCc1ccc(C(=O)CCl)cc1,15,29,14,53*,0,2
O=[N+]([O-])c1ccc(N2N=C(c3ccccc3)CC2c2ccccc2O)cc1 (stereo unspecified),0,3,-37,53*,-137,41
CCN(CC)c1ccc2cc(NC(=O)CCC(=O)O)c(=O)oc2c1,84*,92*,-5,44,-1,-10
Cc1c(P(=O)(c2ccccc2)c2ccccc2)c2ccccc2n1C,19,x,-10,17,x,-1
COc1cc([N+](=O)[O-])cc(/C=C2/SC(=S)N(Cc3ccccc3)C2=O)c1O,-49,7,-11,51*,-20,22
CN1C2=CC=CC=CC2=[N+](C)C12C([N+](=O)[O-])=CC(=[N+]([O-])[O-])C=C2[N+](=O)[O-] (stereo unspecified),0,70*,-16,30,18,17
Cc1ccc2nc(-c3ccc(Cl)cc3)c(Cc3ccccc3C(F)(F)F)n2c1,-259,x,9,-116,x,-4
O=C(Nc1cc(F)cc(F)c1)c1ccc(NCCc2ccccc2)c([N+](=O)[O-])c1,19,14,-5,19,-3,0
CNC(=O)c1ccsc1NC(=O)c1ccc(S(=O)(=O)N2CCCc3ccccc32)cc1,21,x,-3,55*,5,34
C#CCOCCOCCOCCNc1nc(N2CCN(C(=O)CCCCCCCCCCNC(=O)[C@H](CCCCN)n3cc(C[C@@H](C)CC)nn3)CC2)nc(N2CCN(C(=O)CCCCCCCCCCNC(=O)[C@@H]([C@H](C)O)n3cc(C)nn3)CC2)n1,63*,94*,-49,98*,77*,26
COCCNC(=O)C1(C)CCCN(C(=O)c2ccc(F)cc2Cl)C1 (stereo unspecified),20,x,2,4,x,-3
Cc1ccc(NC(=O)c2ccc(NCCc3ccccc3)c([N+](=O)[O-])c2)cc1F,6,18,-50*,19,-3,46
NC(=O)CC(NC(=O)Cc1ccc(Br)cc1)c1ccc(NC2CCCC2)c([N+](=O)[O-])c1 (stereo unspecified),-23,-37,-31,61*,-2,1
CCC(=O)Nc1cccc(-c2ccc(N3CCC(C)CC3)nn2)c1,9,-9,-55*,-124,-5,8
Brc1ccc2ncnc(Nc3ccc(N4CCOCC4)cc3)c2c1,5,11,2,3,4,67*
Cn1ccc2c(-c3ccc(CO)cc3)cc3c(c21)C1CCC3C1 (stereo unspecified),-82,x,-3,-23,x,1
COc1ccc(-c2nn(-c3ccccc3)cc2/C=N/NC(=O)c2ccc(Br)o2)cc1,-141,63*,14,90*,61*,-25
CC1CCC2C(C1)c1sc(=O)[nH]c1SC2(C)C (stereo unspecified),20,7,-5,19,-14,8
O=C1c2ccccc2C(=O)c2[nH]cnc21,17,43,2,-7,11,-26
O=C(CSC1=NS(=O)(=O)c2ccccc21)Nc1ccccc1,-52,49,3,71*,22,12
COc1ccc(-c2ccc3[nH]c4c(c3c2)CCN2C(=O)[C@@H]([C@H](C)O)[C@@H](N(C)C(=O)Nc3cc(Cl)cc(Cl)c3)C[C@@H]42)cc1,-21,x,10,29,x,13
COc1ccc(-c2c[n+]3c4n2CCCCC4=C(c2ccccc2)C3)cc1,-13,78*,17,41,0,-7
